Compound activity from PubChem.
LASV entry inh – qHTS for Inhibitors of binding or entry into cells for Lassa Virus; Lassa virus pseudotype entry inhibition, cell reporter; Potency, µM (series often up to 37.9 µM), usual class: inhibitors; 1.2% of 300,000 active; AID 540256, 2011; calls by dose curve; tested in HEK293 cells; further: nearly all actives have a fitted effect of over 50% in size
HCV inhibitor – qHTS Assay for Inhibitors of Hepatitis C Virus (HCV); Huh7.5.1 HCVcc-Cre infection, luciferase reporter, 44 h; Potency, µM (doses to about 41.8 µM), most hits filed as inhibitors; 3.4% of 340,000 active
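Infectious HCV cell culture screen: compound-treated cells (1,000/well, pre-plated 4 h) are infected with HCVcc-Cre at roughly 0.5 moi and grown 44 h. Infection is quantified by luciferase signal after 15 min substrate incubation at room temperature.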
RE007 growth inh – qHTS Assay for Inhibitors of the HIV-1 protein Vpr; Potency, µM (doses to about 92.2 µM), most hits filed as inhibitors; 0.21% of 360,000 active; S. pombe RE007 Vpr strain, BacTiter-Glo ATP luminescence, 24 h; active means well fitted falling curve with a large enough effect; inconclusive means small, poorly fitted or top-dose-only effect; inactive means no such curve, though single readings can be large or run the other way; further: nearly all actives have a fitted effect of over 50% in size
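Fission yeast strain RE007, carrying one chromosomally integrated HIV-1 vpr copy, was seeded at OD 0.01 in PMG+AL medium with 23 nL pinned compound. After 24 h at 30 °C and 99% humidity, viability was read by BacTiter-Glo luminescence.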
Marburg entry inh – qHTS for inhibitors of binding or entry into cells for Marburg Virus; 1.8% of 300,000 active; Marburg virus pseudotyped entry inhibition, cell reporter; Potency, µM (highest dose often 37.8 µM), usual class: inhibitors; calls by dose curve; tested in HEK293 cells
Sm TGR inh – qHTS Assay for the Inhibitors of Schistosoma Mansoni Peroxiredoxins. Schistosoma mansoni thioredoxin glutathione reductase (TGR), Q962Y6. purified TGR, DTNB reduction, TNB absorbance 405 nm. Potency, µM (titrated, usually from 114 µM), hits mostly inhibitors. 3% of 360,000 active; further: nearly all actives have a fitted effect of over 60% in size
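First, TGR (20 nM dispensed) and NADPH were mixed with compound. Second, a 15 min room-temperature incubation followed. Third, further NADPH and then DTNB were added to start the reaction. Finally, TNB absorbance was monitored kinetically.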
FMDV antiviral – High Throughput Screening for Foot and Mouth Disease Virus Antivirals; FMDV antiviral cell-based qHTS; 1.2% of 410,000 active; Potency, µM (titrated, usually from 57.9 µM), usual class: inhibitors; calls by dose curve; tested in HEK293T cells; further: read-out not given here; nearly all actives have a fitted effect of over 45% in size
Large screens that a line does not name were inactive; ! = a repeat was not active. Rows were chosen to be rich in hits. Some 7.2% of all compounds tested hit in one or more screens of this group. Unless noted, the call rests on the fitted dose curve; in most records, active means well fitted curve in the direction sought with a large enough effect; inconclusive means small, poorly fitted or top-dose-only effect, or another doubt; inactive means no such curve, though single readings can be large; an effect the other way counts as inactive or inconclusive.

COc1ccc(/C=C/C(=O)c2cc(F)ccc2OC(=O)c2ccccc2)cc1OC	LASV entry inh inconclusive, HCV inhibitor inconclusive, Marburg entry inh inconclusive, FMDV antiviral 28µM (no result: Sm TGR inh)
COc1ccc(C2c3[nH]c4ccccc4c3CCN2Cc2ccoc2)c(F)c1 (configuration not stated)	Sm TGR inh inconclusive (no result: LASV entry inh, Marburg entry inh)
CCOC(=O)C1=C(C)NC(=O)/C1=C\N(C)C	Sm TGR inh 20µM
N=Cc1c(O)n(-c2cccc(Cl)c2)c(=O)[nH]c1=O	none
CCOC(=O)c1c(-c2ccccc2)[nH]c2ccc(O)cc12	HCV inhibitor 11µM, Marburg entry inh inconclusive, FMDV antiviral inconclusive
CCOCCn1c(CN(C)Cc2ccccc2)nc2c1c(=O)n(C)c(=O)n2C	none (no result: LASV entry inh, Marburg entry inh)
COc1ccc(F)cc1CSc1nnnn1-c1ccc(O)cc1	LASV entry inh inconclusive, HCV inhibitor inconclusive, Marburg entry inh inconclusive
COc1ccc(-c2noc(N3CCN(c4cccc(Cl)c4)CC3)n2)cc1OC	none (no result: HCV inhibitor, RE007 growth inh, Marburg entry inh)
Cc1nc([N+](=O)[O-])c(Sc2nc3ccc([N+](=O)[O-])cc3[nH]2)n1Cc1ccccc1	HCV inhibitor inconclusive, Sm TGR inh 14µM, FMDV antiviral inconclusive
O=C(c1ccccc1)c1coc2c1C(=O)c1ccccc1C2=O	RE007 growth inh inconclusive, Marburg entry inh inconclusive, FMDV antiviral inconclusive (no result: LASV entry inh)
COc1ccc(Cn2c(C(=O)O)c(CNCCc3cc(OC)ccc3OC)c3ccc(C)cc32)cc1	LASV entry inh inconclusive (no result: HCV inhibitor, RE007 growth inh, Marburg entry inh)
CCOC(=O)C(=O)Nc1ccc(OCc2ccccc2)cc1	none
Cc1ccc(N=C2C(=O)Nc3ccccc32)cc1	none (no result: LASV entry inh, RE007 growth inh, Marburg entry inh)
C=CCC(O)(CCN1CCCCC1)c1ccccc1 (configuration not stated)	Marburg entry inh inconclusive, Sm TGR inh 25µM
COc1ccc(OC)c(-c2csc(NC(=O)COC(=O)C3(C)CC3(Cl)Cl)n2)c1 (configuration not stated)	HCV inhibitor 14µM, FMDV antiviral inconclusive (no result: LASV entry inh, Marburg entry inh)
O[C@H](c1ccc(F)cc1)[C@H](c1ccccc1)N1CCOCC1	none (no result: LASV entry inh, HCV inhibitor, RE007 growth inh, Sm TGR inh, FMDV antiviral)
O=C1NCCN(Cc2ccc(Cl)c(F)c2)C1CC(=O)N1CCc2ccccc2C1 (configuration not stated)	LASV entry inh inconclusive, Sm TGR inh 20µM
O=C1C(c2ccc(F)cc2)N(Cc2ccccc2Cl)C(=O)CN1C1CCCCC1 (configuration not stated)	none (no result: HCV inhibitor, RE007 growth inh, Marburg entry inh)
COc1ccc(C(CNC(=O)Cc2ccccc2Cl)N2CCCCC2)cc1 (configuration not stated)	Marburg entry inh 4µM
COc1ccc(/C=C/C(=O)c2cc(F)ccc2OC(=O)c2ccccc2OC)cc1OC	LASV entry inh inconclusive, HCV inhibitor inconclusive, Marburg entry inh inconclusive, FMDV antiviral 8.9µM
COc1cc2c(cc1NC(=O)/C=C/c1ccc([N+](=O)[O-])cc1)oc1ccccc12	Sm TGR inh inconclusive
Cc1cccc(OCC(=O)Nc2nnc(-c3ccco3)s2)c1	Marburg entry inh inconclusive, Sm TGR inh 14µM
CCOc1cc(C(C(=O)NCC2CCCO2)N(C(=O)Cn2nnc3ccccc32)c2ccc(NC(C)=O)cc2)ccc1O (configuration not stated)	HCV inhibitor inconclusive, Sm TGR inh 22µM (no result: LASV entry inh)
O=c1[nH]c(=O)n(Cc2ccccc2)c(O)c1C=Nc1ccc(CN2CCOCC2)cc1	Sm TGR inh 35µM, FMDV antiviral inconclusive
CC1=CN2C(=N)/C(=C/c3ccc([N+](=O)[O-])o3)C(=O)N=C2S1	RE007 growth inh 32µM, Marburg entry inh inconclusive, Sm TGR inh 3.5µM, FMDV antiviral 25µM
Cc1nc([N+](=O)[O-])c(Br)n1CC(=O)c1ccc(F)cc1	LASV entry inh inconclusive, Marburg entry inh inconclusive, Sm TGR inh 3.2µM
Oc1cccc(C2c3[nH]c4ccccc4c3CCN2Cc2ccc3c(c2)CCO3)c1 (configuration not stated)	LASV entry inh inconclusive, Marburg entry inh 3.2µM
CC(C)(C)c1cc(CCC(=O)NNC(=O)c2ccco2)cc(C(C)(C)C)c1O	HCV inhibitor inconclusive, Marburg entry inh 8.9µM
CCNC(=S)Nc1ccc(N(c2ccccc2)C(C)C)cc1	HCV inhibitor inconclusive
O=C(NCCc1nnc2n1CCN(Cc1cc3ccccc3o1)CC2)c1ccoc1	none (no result: LASV entry inh, HCV inhibitor, RE007 growth inh, Marburg entry inh, Sm TGR inh)
